# Reference: PubChem BioAssay AID624141 (Broad Institute, 2012)
# Among all 17,000 compounds or so, about 260 (1.5%) were called active.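 The calls were made as follows: active = spot fluorescence over background with P-value below 7% in all four replicate spots, showing protein binding; inactive = the rest.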 What follows is part of a selection rich in actives, with near analogues and random picks from the rest.
# Target: Myc proto-oncogene protein (Homo sapiens) (UniProt P01106)
# Assay: small molecules binding His-tagged c-Myc – biochemical, small molecule microarray, anti-His fluorescence, primary screen (AID 624141)
# Sequence of Myc proto-oncogene protein (Homo sapiens) (P01106 whole entry, looked up): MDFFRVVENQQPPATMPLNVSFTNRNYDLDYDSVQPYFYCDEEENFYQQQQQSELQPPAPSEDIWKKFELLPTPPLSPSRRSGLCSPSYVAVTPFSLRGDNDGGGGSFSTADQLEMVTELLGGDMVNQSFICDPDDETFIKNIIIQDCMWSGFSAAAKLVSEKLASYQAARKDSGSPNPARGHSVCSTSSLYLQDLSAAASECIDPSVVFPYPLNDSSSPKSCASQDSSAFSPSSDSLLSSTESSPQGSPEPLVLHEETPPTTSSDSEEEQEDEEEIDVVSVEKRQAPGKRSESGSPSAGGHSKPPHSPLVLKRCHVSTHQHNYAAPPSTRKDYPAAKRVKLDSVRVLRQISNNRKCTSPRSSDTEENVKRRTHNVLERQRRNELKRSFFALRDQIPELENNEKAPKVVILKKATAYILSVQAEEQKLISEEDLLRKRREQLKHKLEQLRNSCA
row,SMILES,outcome
1,COCCOC(=O)N1C(=O)[C@@]2(c3cc(C#CCNC(N)=O)ccc31)[C@H](C(=O)N1CCN(c3ncccn3)CC1)[C@H]1C(=O)O[C@H](c3ccccc3)[C@H](c3ccccc3)N1[C@@H]2c1ccccc1OCCO,inactive
2,Cc1ccc(C(=O)CSc2nsc3sc(C(=O)c4ccc(C)cc4)c(N)c23)cc1,inactive
3,C=CCOC(=O)[C@H]1[C@@H]2C(=O)O[C@@H](c3ccccc3)[C@@H](c3ccccc3)N2[C@@H](c2ccc(OCCOC(=O)[C@H]3C[C@H]4C(=O)NCC(=O)N4[C@H]3c3ccc(O)cc3)cc2)[C@]12C(=O)Nc1ccccc12,inactive
4,C/C=C1/[C@H](O[C@@H]2O[C@H](CO)[C@@H](O)[C@H](O)[C@H]2O)OC=C2C(=O)O[C@@H]3C[C@@H](C(C)CO)[C@H](COC(=O)C[C@H]21)[C@H]3C (some centres not stated),inactive
5,C[C@@H]1CCCCO[C@H](CN(C)C(=O)Nc2ccccc2)[C@H](C)CN([C@@H](C)CO)C(=O)c2cc(N(C)C)ccc2O1,inactive
6,C[C@H]1CN([C@@H](C)CO)C(=O)c2cccc(NC(=O)c3cnccn3)c2O[C@H]1CN(C)S(=O)(=O)c1cn(C)cn1,inactive
7,C[C@@H]1CCCCO[C@@H](CN(C)C(=O)CCC(F)(F)F)[C@@H](C)CN([C@H](C)CO)C(=O)c2cc(NC(=O)CCC(F)(F)F)ccc2O1,inactive
8,CC(C)NC(=O)N(C)C[C@H]1OCCCC[C@@H](C)Oc2ccc(NS(C)(=O)=O)cc2C(=O)N([C@H](C)CO)C[C@H]1C,inactive
9,C/C=C(\C)C(=O)O[C@H]1C=CC(=O)O[C@H]1/C=C/[C@H](O)[C@H](C)O,inactive
10,c1ccc2[nH]c(NCCN3CCOCC3)nc2c1,inactive
11,C[C@H](CO)N1C[C@H](C)[C@@H](CN(C)C(=O)NC2CCCCC2)Oc2c(NC(=O)Nc3ccc(F)cc3)cccc2C1=O,inactive
12,Cc1noc(C)c1S(=O)(=O)Nc1ccc2c(c1)CC(=O)N([C@@H](C)CO)C[C@H](C)[C@H](CN(C)S(=O)(=O)c1ccc(Cl)cc1)O2,inactive
13,C[C@H]1CN([C@@H](C)CO)C(=O)c2cccc(NC(=O)Nc3ccc(C(F)(F)F)cc3)c2O[C@H]1CN(C)C(=O)NC1CCCCC1,active
14,CN(CC(=O)O)S(=O)(=O)c1ccc(F)c2ccccc12,inactive
15,C[C@H]1CN([C@@H](C)CO)C(=O)c2cccc(NC(=O)c3cnccn3)c2O[C@H]1CN(C)C(=O)Nc1ccccc1,inactive
16,C[C@H](CO)N1C[C@H](C)[C@@H](CN(C)S(=O)(=O)c2cccs2)Oc2ccc(NC(=O)Nc3cccc4ccccc34)cc2CC1=O,inactive
17,C[C@@H]1CN([C@H](C)CO)C(=O)c2cc(N(C)C)ccc2O[C@@H]1CN(C)S(=O)(=O)c1cn(C)cn1,inactive
18,C[C@H](CO)N1C[C@H](C)[C@H](CN(C)Cc2ccc(C(F)(F)F)cc2)Oc2c(NC(=O)C3CCOCC3)cccc2C1=O,inactive
19,Cc1ccc(-n2c(SCC(=O)Nc3ccccc3F)nnc2-c2ccccc2)cc1C,inactive
20,COc1ccccc1NC(=O)CNC(=O)c1ccc(C)cc1,inactive
21,C[C@H](CO)N1C[C@H](C)[C@H](CN(C)S(=O)(=O)c2cn(C)cn2)Oc2ccc(N(C)C)cc2C1=O,inactive
22,O=C1O[C@@H](c2ccccc2)[C@@H](c2ccccc2)N2[C@@H](c3ccccc3OCCO)[C@]3(C(=O)Nc4ccc(C#CC5(O)CCCCCC5)cc43)[C@@H](C(=O)N3CCCCCCC3)[C@H]12,inactive
23,C[C@@H]1CN([C@@H](C)CO)C(=O)c2cc(NS(C)(=O)=O)ccc2O[C@@H](C)CCCCO[C@@H]1CN(C)C(=O)c1ccccc1,inactive
24,C[C@@H]1CN([C@H](C)CO)C(=O)Cc2cc(NS(=O)(=O)c3cccs3)ccc2O[C@@H]1CN(C)C(=O)Nc1ccc(F)cc1,inactive

row,SMILES,outcome
1,Cn1c(OCc2cccnc2)nc2c1c(=O)n(Cc1ccc(Cl)c(Cl)c1)c(=O)n2C,inactive
2,CCCCCc1ccc(/C=C/C(=O)Nc2ccccc2C(=O)O)cc1,active
3,Cc1noc(C)c1NC(=O)Nc1cccc2c1O[C@@H](CN(C)Cc1ccc3c(c1)OCO3)[C@@H](C)CN([C@@H](C)CO)C2=O,inactive
4,C[C@@H]1CCCCO[C@@H](CN(C)C(=O)Nc2ccccc2)[C@@H](C)CN([C@H](C)CO)C(=O)c2cc(NC(=O)Nc3ccc(F)cc3)ccc2O1,inactive
5,Cc1nn(-c2ccccc2)c(CC(C)(C)C(=O)O)c1C(=O)O,inactive
6,Cc1cc(C(=O)Nc2cccc3c2O[C@@H](CN(C)Cc2ccc4c(c2)OCO4)[C@@H](C)CN([C@@H](C)CO)C3=O)n(C)n1,inactive
7,C[C@@H]1CN([C@H](C)CO)C(=O)c2cc(NC(=O)Nc3ccc4c(c3)OCO4)ccc2O[C@@H]1CN(C)Cc1ccc(C(F)(F)F)cc1,inactive
8,Cc1noc(C)c1NC(=O)N(C)C[C@@H]1Oc2ccc(NC(=O)Nc3ccc4c(c3)OCO4)cc2C(=O)N([C@H](C)CO)C[C@H]1C,inactive
9,CNC[C@@H]1Oc2ccc(NC(=O)CCC(F)(F)F)cc2C(=O)N([C@@H](C)CO)C[C@@H]1C,inactive
10,C[C@@H]1CN([C@@H](C)CO)C(=O)Cc2cc(NC(=O)CCN3CCOCC3)ccc2O[C@@H]1CN(C)C(=O)Nc1cccc2ccccc12,inactive
11,Cc1cc2nc(-c3ccc(NC(=O)COc4ccccc4[N+](=O)[O-])cc3)oc2cc1C,inactive
12,COc1cc(/C=C/C(=O)O[C@@H]2O[C@H](CO[C@@H]3O[C@H](CO)[C@@H](O)[C@H](O)[C@H]3O)[C@@H](O)[C@H](O)[C@H]2OC(=O)/C=C/c2cc(OC)c(O)c(OC)c2)cc(OC)c1O,inactive
13,CNC[C@@H]1OCCCC[C@H](C)Oc2ccc(NC(=O)Nc3ccccc3)cc2C(=O)N([C@H](C)CO)C[C@H]1C,inactive
14,C[C@@H]1CCCCO[C@@H](CN(C)Cc2ccncc2)[C@@H](C)CN([C@@H](C)CO)C(=O)c2cc(N(C)C)ccc2O1,inactive
15,C[C@H]1CN([C@@H](C)CO)C(=O)Cc2cc(NC(=O)Nc3ccccc3)ccc2O[C@H]1CN(C)Cc1ccncc1,inactive
16,CCO[C@H]1OC(C(=O)O)=C[C@@H](C2CCCCC2)[C@@H]1CCCO,inactive
17,C[C@H](CO)N1C[C@H](C)[C@H](CN(C)Cc2ccc(C(=O)O)cc2)Oc2c(NC(=O)C3CCOCC3)cccc2C1=O,inactive
18,COc1cc(O[C@@H]2O[C@H](CO[C@H]3OC[C@](O)(COC(=O)c4ccc(O)c(OC)c4)[C@H]3O)[C@@H](O)[C@H](O)[C@H]2O)ccc1O,inactive
19,Cn1nnc(NC(=O)COc2ccc(Cl)cc2Cl)n1,inactive
20,C[C@@H]1CN([C@@H](C)CO)C(=O)c2cc(NC(=O)CCCN(C)C)ccc2O[C@@H](C)CCCCO[C@H]1CN(C)Cc1ccc2c(c1)OCO2,inactive
21,COc1ccc(NC(=O)N(C)C[C@@H]2OCCCC[C@H](C)Oc3ccc(NC(=O)c4ccccc4)cc3C(=O)N([C@H](C)CO)C[C@H]2C)cc1,inactive
22,C[C@H]1CCCCO[C@H](CN(C)C(=O)CCC(F)(F)F)[C@@H](C)CN([C@@H](C)CO)C(=O)c2cc(NC(=O)Nc3ccc4c(c3)OCO4)ccc2O1,inactive
23,Cc1noc(C)c1S(=O)(=O)Nc1ccc2c(c1)C(=O)N([C@@H](C)CO)C[C@H](C)[C@@H](CN(C)C)OCCCC[C@@H](C)O2,inactive
24,C=C1C[C@@]23CC[C@@H]4[C@](C)(CO)CCC[C@@]4(C)[C@@H]2CC[C@@H]1C3,inactive

row,SMILES,outcome
1,Cc1c(NC(=O)/C(C#N)=C/c2ccccc2Cl)c(=O)n(-c2ccccc2)n1C,inactive
2,CC(C)NC(=O)N(C)C[C@H]1OCCCC[C@H](C)Oc2ccc(NC(=O)Nc3ccc4c(c3)OCO4)cc2C(=O)N([C@H](C)CO)C[C@@H]1C,inactive
3,C[C@@H]1CCCCO[C@H](CN(C)C(=O)C2CCCCC2)[C@@H](C)CN([C@@H](C)CO)C(=O)c2cc(NC(=O)Nc3ccccc3)ccc2O1,active
4,C[C@@H]1CN([C@@H](C)CO)C(=O)c2cc(NS(C)(=O)=O)ccc2O[C@H]1CN(C)C(=O)Nc1ccc(F)cc1,inactive
5,C[C@@H]1CN([C@@H](C)CO)C(=O)Cc2cc(NC(=O)Cc3cn(C)c4ccccc34)ccc2O[C@H]1CN(C)C(=O)NC1CCCCC1,inactive
6,Cc1nc(SCC(N)=O)c(C(N)=O)c(C)c1C,inactive
7,COC(=O)C(CC#Cc1ccc2c(c1)[C@]1(C(=O)N2)[C@H](c2ccccc2OCCO)N2[C@H](c3ccccc3)[C@H](c3ccccc3)OC(=O)[C@H]2[C@@H]1C(N)=O)C(=O)OC,inactive
8,C[C@H](CO)N1C[C@H](C)[C@H](CN(C)C(=O)Nc2ccc(C(F)(F)F)cc2)Oc2ccc(NS(=O)(=O)c3ccccc3)cc2CC1=O,inactive
9,O=[N+]([O-])c1ccc(NCCNS(=O)(=O)c2ccc(Br)cc2)c(C(F)(F)F)c1,inactive
10,C[C@H]1CN([C@@H](C)CO)C(=O)Cc2cc(N(C)C)ccc2O[C@@H]1CN(C)S(=O)(=O)c1ccc(F)cc1,inactive
11,C[C@H](CO)N1C[C@H](C)[C@@H](CN(C)C)Oc2c(NC(=O)Nc3ccc(F)cc3)cccc2C1=O,inactive
12,O=C1O[C@@H](c2ccccc2)[C@@H](c2ccccc2)N2[C@@H](c3ccc(O)cc3)[C@]3(C(=O)Nc4ccccc43)[C@@H](C(=O)O)[C@H]12,inactive
13,C[C@@H]1CN([C@@H](C)CO)C(=O)Cc2cc(NC(=O)Nc3ccc(F)cc3)ccc2O[C@@H]1CN(C)C,inactive
14,Cc1nc(SCC(=O)O)[nH]c(=O)c1Oc1ccccc1,inactive
15,COc1ccccc1N(CC(=O)N1CCCCC1)S(C)(=O)=O,inactive
16,C[C@@H]1CN([C@@H](C)CO)C(=O)c2cc(NC(=O)C3CCCCC3)ccc2O[C@@H](C)CCCCO[C@@H]1CN(C)Cc1ccc(C(=O)O)cc1,inactive
17,CC1=COC(O[C@@H]2O[C@H](CO)[C@@H](O)[C@H](O)[C@H]2O)C2C1CC(O)C2CO (some centres not stated),inactive
18,CC(=O)Nc1sccc1C(=O)NCc1ccco1,inactive
19,CC(C)NC(=O)Nc1ccc2c(c1)C(=O)N([C@@H](C)CO)C[C@@H](C)[C@H](CN(C)C(=O)Cc1ccccc1)OCCCC[C@H](C)O2,inactive
20,CC(=O)Nc1ccc(C(=O)CSc2nnc(C)s2)cc1,inactive
21,C[C@@H]1CN([C@H](C)CO)C(=O)Cc2cc(NC(=O)C3CC3)ccc2O[C@H]1CN(C)Cc1ccc(Cl)c(Cl)c1,active
22,COc1ccccc1NC(=O)c1ccc(OCC(=O)Nc2ccccc2F)cc1,inactive
23,C[C@H](CO)N1C[C@H](C)[C@H](CN(C)CC2CC2)Oc2ccc(NC(=O)c3ccncc3)cc2C1=O,inactive
24,CC1=CCC(C(C)(C)O[C@@H]2O[C@H](COC(=O)c3cc(O)c(O)c(O)c3)[C@@H](O)[C@H](O)[C@H]2O)CC1 (some centres not stated),inactive
